A short description of test [1]: binders of probe aFSTL3 on microarray, primary screen, stem cell growth factor project, biochemical, small-molecule microarray, fluorescence 635/667 (AID 1064).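 Further: measures binding of the biotinylated anti-FSTL3 antibody to printed compounds.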 To be noted: higher = more signal.
Test [2] in a line: binders from COS7 lysate, DM2A8 probe, primary screen, torsin A project, cell lysate, small-molecule microarray, fluorescence 635/667 (AID 1065). The note with it: higher = more signal, COS7 lysate expressing mutant human TOR1A.
The nature of test [3]: binders of probe aFGF2 on microarray, primary screen, stem cell growth factor project, biochemical, small-molecule microarray, fluorescence 635/667 (AID 1067).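 Further: measures binding of biotinylated aFGF2 protein to printed compounds on slides; z-score merges feature fluorescence and signal-to-noise across triplicate slides.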 To be noted: higher = more signal.
The nature of test [4]: binders of probe aFGF10 on microarray, primary screen, stem cell growth factor project, biochemical, small-molecule microarray, fluorescence 635/667 (AID 1071).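 Further: score merges 667 nm spot intensity and signal to noise from triplicate slides.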 To be noted: higher = more signal.
The target in test [5] is Neurogenic locus notch homolog protein 2 (Homo sapiens) (UniProt Q04721). The experiment in a line: Notch2 binders on small-molecule microarrays, primary screen, biochemical, small-molecule microarray, 635 nm fluorescence, stem cell growth factors (AID 1073). The note with it: Notch2 binding, higher = more signal.
Neurogenic locus notch homolog protein 2 (Homo sapiens), sequence (Q04721 whole entry, looked up, canonical isoform): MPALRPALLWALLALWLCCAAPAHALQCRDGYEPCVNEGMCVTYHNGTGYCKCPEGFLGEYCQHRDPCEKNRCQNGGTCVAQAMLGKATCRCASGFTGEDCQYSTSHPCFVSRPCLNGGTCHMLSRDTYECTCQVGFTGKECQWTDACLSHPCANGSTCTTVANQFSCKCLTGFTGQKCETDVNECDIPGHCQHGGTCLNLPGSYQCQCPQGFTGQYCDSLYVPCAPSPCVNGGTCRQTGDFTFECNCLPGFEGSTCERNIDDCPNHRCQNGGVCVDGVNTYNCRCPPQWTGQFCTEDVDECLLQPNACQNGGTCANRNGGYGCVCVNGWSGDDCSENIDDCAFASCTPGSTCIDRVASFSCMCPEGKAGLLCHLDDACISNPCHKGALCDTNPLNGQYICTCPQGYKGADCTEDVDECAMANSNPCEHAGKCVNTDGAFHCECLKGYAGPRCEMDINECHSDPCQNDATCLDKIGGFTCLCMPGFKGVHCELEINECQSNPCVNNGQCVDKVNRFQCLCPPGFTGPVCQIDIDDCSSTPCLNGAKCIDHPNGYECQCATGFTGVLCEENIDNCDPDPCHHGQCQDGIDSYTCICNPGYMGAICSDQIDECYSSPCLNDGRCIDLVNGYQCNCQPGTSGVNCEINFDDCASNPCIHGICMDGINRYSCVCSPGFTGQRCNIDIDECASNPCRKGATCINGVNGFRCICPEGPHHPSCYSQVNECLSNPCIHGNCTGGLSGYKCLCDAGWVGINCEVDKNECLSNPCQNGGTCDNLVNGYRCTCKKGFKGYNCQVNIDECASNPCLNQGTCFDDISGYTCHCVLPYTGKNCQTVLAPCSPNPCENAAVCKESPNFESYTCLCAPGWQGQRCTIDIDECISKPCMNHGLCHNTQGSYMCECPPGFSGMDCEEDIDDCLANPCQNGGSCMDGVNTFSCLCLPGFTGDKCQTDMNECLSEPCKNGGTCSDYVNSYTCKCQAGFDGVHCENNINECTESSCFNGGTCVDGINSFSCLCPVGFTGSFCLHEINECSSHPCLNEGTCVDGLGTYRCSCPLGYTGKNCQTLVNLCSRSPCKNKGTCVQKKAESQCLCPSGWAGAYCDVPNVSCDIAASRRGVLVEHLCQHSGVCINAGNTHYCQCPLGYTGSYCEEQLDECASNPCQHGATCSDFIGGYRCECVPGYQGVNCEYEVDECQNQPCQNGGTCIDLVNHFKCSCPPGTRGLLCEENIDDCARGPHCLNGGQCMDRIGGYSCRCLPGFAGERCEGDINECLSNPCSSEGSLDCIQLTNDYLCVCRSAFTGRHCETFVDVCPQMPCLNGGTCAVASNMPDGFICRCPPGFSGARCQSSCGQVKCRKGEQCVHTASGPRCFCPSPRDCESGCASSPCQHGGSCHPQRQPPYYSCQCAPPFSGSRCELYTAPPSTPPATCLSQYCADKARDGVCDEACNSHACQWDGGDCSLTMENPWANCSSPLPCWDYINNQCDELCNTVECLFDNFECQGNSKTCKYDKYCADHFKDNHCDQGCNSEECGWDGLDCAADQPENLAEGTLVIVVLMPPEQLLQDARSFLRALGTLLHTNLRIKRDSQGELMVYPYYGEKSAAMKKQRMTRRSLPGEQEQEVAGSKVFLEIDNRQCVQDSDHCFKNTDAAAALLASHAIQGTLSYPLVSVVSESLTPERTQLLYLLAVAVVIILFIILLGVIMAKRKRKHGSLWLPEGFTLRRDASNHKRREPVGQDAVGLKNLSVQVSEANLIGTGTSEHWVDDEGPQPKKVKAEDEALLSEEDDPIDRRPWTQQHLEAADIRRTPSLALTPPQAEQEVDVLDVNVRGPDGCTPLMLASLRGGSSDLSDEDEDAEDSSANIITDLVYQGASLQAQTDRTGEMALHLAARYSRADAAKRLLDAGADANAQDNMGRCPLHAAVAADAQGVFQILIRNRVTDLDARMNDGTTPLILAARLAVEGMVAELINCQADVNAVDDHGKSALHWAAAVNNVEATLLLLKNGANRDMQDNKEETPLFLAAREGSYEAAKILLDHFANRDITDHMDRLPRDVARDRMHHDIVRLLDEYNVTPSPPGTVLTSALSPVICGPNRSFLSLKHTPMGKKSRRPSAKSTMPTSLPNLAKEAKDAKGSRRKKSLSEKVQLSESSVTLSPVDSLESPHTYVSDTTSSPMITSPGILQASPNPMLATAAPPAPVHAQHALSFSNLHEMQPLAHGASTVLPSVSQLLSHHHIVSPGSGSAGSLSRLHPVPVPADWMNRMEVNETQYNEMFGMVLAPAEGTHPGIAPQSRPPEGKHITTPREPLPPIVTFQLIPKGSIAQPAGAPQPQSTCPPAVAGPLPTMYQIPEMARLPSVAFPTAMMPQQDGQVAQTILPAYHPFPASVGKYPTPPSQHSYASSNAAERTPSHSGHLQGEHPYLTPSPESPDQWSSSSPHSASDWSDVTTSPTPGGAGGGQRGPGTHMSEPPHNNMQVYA
In test [6] the target is Pro-neuregulin-1, membrane-bound isoform (Homo sapiens) (UniProt Q02297). The test is described as follows: NRG1 binders on small-molecule microarrays, primary screen, psychiatric disease protein project, biochemical, small-molecule microarray, fluorescence 635/667 (AID 1075).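 Further: score combines 667 nm spot fluorescence with signal to noise.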 To be noted: NRG1 binding, 635 nm fluorescence, higher = more signal.
Pro-neuregulin-1, membrane-bound isoform (Homo sapiens), sequence (Q02297 whole entry, looked up, the tested form may be a part, canonical isoform): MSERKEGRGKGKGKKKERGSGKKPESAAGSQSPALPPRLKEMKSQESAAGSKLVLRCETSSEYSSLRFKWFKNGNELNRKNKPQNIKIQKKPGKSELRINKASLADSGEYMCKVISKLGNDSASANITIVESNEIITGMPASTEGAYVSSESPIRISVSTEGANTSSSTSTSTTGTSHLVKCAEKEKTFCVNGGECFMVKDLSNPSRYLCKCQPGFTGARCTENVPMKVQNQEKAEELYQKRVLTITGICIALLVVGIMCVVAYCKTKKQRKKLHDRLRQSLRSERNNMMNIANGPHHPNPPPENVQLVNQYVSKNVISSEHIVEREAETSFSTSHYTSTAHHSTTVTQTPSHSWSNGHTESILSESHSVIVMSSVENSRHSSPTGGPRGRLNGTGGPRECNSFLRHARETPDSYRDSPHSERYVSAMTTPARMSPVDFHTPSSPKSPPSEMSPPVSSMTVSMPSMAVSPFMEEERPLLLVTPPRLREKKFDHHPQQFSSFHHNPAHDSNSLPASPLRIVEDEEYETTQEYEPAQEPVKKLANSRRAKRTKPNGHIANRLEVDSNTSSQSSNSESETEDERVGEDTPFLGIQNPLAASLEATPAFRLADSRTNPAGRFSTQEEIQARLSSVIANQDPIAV
In test [7] the test system is Neuregulin-1 EGF-like domain. The test is described as follows: binders of neuregulin-1 EGF-like domain, primary screen, biochemical, small-molecule microarray, 635 nm fluorescence (AID 1081).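 Further: binding of the protein to compounds printed on small-molecule microarray slides.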 To be noted: small-molecule microarray binding, higher = more signal.
Test [8] in a line: FRG1 promoter luciferase signal modulators, primary screen, FRG1 inhibition for FSHD, cell-based, C2C12 myotubes, firefly/Renilla luciferase, luminescence (AID 1084). The note with it: higher = more signal, called active from +8 up or from −8 down.
Test [9] can be described thus: binders of probe aFST on microarray, primary screen, stem cell growth factor project, biochemical, small-molecule microarray, fluorescence 635/667 (AID 1086).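 Further: score merges 667 nm fluorescence with signal-to-noise of each printed compound spot.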 To be noted: higher = more signal.
Test [10] in a line: binders of probe aHhip on microarray, primary screen, stem cell growth factor project, biochemical, small-molecule microarray, fluorescence 635/667 (AID 1087).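 Further: score merges spot fluorescence at 667nm with spot signal to noise ratio.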 The note with it: higher = more signal.
Test [11] concerns PRMT1 (protein arginine N-methyltransferase 1). The test is described as follows: PRMT1 binders on small-molecule microarrays, primary screen, biochemical, small-molecule microarray, 635 nm fluorescence (AID 1088).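 Further: binding of Prmt1 protein to compounds spotted on small-molecule microarray slides.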 To be noted: small-molecule microarray binding, higher = more signal.
Test [12] is described as follows: yeast growth modulation, basal conditions, primary screen, YJM789 clinical isolate, OD600, 24 h (AID 1089).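 Further: growth of clinical yeast isolate S. cerevisiae YJM 789 seeded 1000 cells per well; test concentration not given here.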 The note with it: S. cerevisiae YJM789 growth, higher = more signal, called active from +8 up or from −8 down.
Test [13] can be described thus: fission yeast growth modulation, primary screen, strain 972, OD600, 24 h, no modulator (AID 1090).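 Further: basal condition with compound alone and no growth modifier present; test concentration not given here.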 To be noted: S. pombe 972 growth, higher = more signal, called active from +8 up or from −8 down.
Test [14] in a line: S. cerevisiae growth modulation with rapamycin, primary screen, strain BY4716, OD600, 96 h (AID 1091). Further: test concentration not given here. The note with it: higher = more signal, called active from +8 up or from −8 down.
For test [15], the target named is Torsin-1A-interacting protein 2 (Homo sapiens) (UniProt Q8NFQ8). The experiment in a line: LULL1 binders on small-molecule microarray, primary screen, cell lysate, human LULL1 lysate, 635/667 nm fluorescence (AID 1092).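 Further: probe is lysate of COS7 cells overexpressing human LULL1; score merges per-feature 667 nm fluorescence with signal-to-noise.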 To be noted: hLULL1 lysate binding, 635 nm fluorescence, higher = more signal.
Torsin-1A-interacting protein 2 (Homo sapiens), sequence (Q8NFQ8 whole entry, looked up): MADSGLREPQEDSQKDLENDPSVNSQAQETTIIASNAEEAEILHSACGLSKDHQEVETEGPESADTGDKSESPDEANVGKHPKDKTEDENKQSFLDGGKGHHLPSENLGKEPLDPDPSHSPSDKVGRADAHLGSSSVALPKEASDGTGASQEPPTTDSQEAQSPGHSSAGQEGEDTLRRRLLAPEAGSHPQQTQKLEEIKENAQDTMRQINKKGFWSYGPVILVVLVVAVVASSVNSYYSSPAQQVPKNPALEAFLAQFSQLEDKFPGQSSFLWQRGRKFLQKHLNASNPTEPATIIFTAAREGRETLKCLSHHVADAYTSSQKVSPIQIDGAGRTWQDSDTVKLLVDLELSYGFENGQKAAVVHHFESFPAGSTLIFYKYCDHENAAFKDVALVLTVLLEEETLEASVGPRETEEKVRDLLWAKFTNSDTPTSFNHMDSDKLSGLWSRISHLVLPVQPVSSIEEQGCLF
The nature of test [16]: E. coli growth modulation, two-sided OD650, primary screen, E. coli filamentation project, strain DRC41, 24 h (AID 1093).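 Further: MC1000 strain lacking acrAB efflux and sulA so SOS filamentation is blocked; test concentration not given here.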 The note with it: OD650, 24 h, higher = more signal, called active from +8 up or from −8 down.
Test [17] is described as follows: small-molecule microarray binders of probe aLefty2, primary screen, biochemical, biotinylated probe, 635/667 nm fluorescence (AID 1094).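 Further: score merges spot fluorescence near 667 nm with spot signal-to-noise ratio.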 The note with it: higher = more signal.
In test [18] the test system is Noggin (protein binding on small-molecule microarray). The experiment in a line: Noggin binders on small-molecule microarray, primary screen, biochemical, 635/667 nm fluorescence (AID 1095).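 Further: score merges 667 nm feature fluorescence with signal to noise over triplicate slides.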 To be noted: 635 nm fluorescence, higher = more signal.
Test [19] deals with Neurogenic locus notch homolog protein 3 (Homo sapiens) (UniProt Q9UM47). The test is described as follows: NOTCH3 binders on small-molecule microarray, primary screen, biochemical, 635/667 nm fluorescence (AID 1096). The note with it: NOTCH3 binding, 635 nm fluorescence, higher = more signal.
Test [20] can be described thus: small-molecule microarray binders of probe aEGFR, primary screen, biochemical, biotinylated probe, 635/667 nm fluorescence (AID 1097).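 Further: probe is a biotinylated anti-EGFR antibody binding compounds printed on slides; score combines fluorescence near 667 nm and signal to noise of each spot.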 The note with it: higher = more signal.

Here are results for four molecules from PubChem BioAssay.

Structures are written as SMILES. Values joined by “and” are separate entries in the source; they are usually repeats but may differ in a detail not shown here. Identical values can stand only once. Active and inactive are the calls of the source.

Regarding `CC(CO)N1C(=O)[C@@H]2C3C(=O)OCCC=C[C@H]3OC23C=CCN(Cn2nnc4ccccc42)C(=O)[C@@H]13` (stereo not given in full), the composite z-score is 0.634 and 0.0762 in test [1]; -1.37 and 0.709 in [2]; -0.187 and -0.0234 in test [3]; 0.0583 and 0.509 in [4]; -1.7 and -0.0585 in test [5]; 1.32 and 1.91 in test [6]. The composite z-score in test [7] was 1.5 and 1.48; in [9] it was -0.545 and -0.255; in [10], -0.137 and -0.228; in test [11], -0.414 and 0.262; in test [15] it was 0.145 and 3.01; in [17], -0.223 and -0.0882. Besides, the composite z-score is -1.78 and 0.0711 in [18]; -0.391 and 0.347 in test [19]; -0.203 and -0.0828 in [20]. Besides, the z-score in test [8] was -0.191 (inactive) and 0.519 (inactive); in [12], 1.52 (inactive) and -1.09 (inactive); in test [13] it was 0.102 (inactive) and -0.115 (inactive); in test [14], 0.73 (inactive) and -0.0895 (inactive); in test [16], 0.775 (inactive) and -0.175 (inactive).
Take `C=CCN(C(=O)C(c1cccs1)N(C(=O)/C=C\C(=O)O)c1c(Cl)cccc1CO)c1ccc(OC)cc1` (stereo not given): the composite z-score in test [1] was 1.98 and 1.01; in test [2], -0.781 and -0.551; in test [3], -0.228 and -0.0608; in test [4], -1.56 and -0.737; in [5], -1.87 and -1.28; in [6] it was 1.04 and -0.796. In addition, the composite z-score in [7] was 0.782 and 0.0793; in [9], -1 and -0.362; in test [10], -0.164 and -0.229; in test [11], -0.517 and -1.02; in test [15], 3.16 and 0.422; in test [17], 0.018 and 0.522. The composite z-score in test [18] is -3.84 and -2.48; in [19] it was -1.02 and -1.39; in test [20] it was -0.238 and -0.121. For the same molecule, the z-score in test [8] was 0.284 (inactive) and 0.649 (inactive); in test [12] it was -0.521 (inactive) and 0.247 (inactive); in test [13], -1.88 (inactive) and -0.83 (inactive); in [14] it was -1.51 (inactive) and -0.982 (inactive); in test [16], 1.67 (inactive) and -0.311 (inactive).
For `C=CCN(CCCC)C(=O)C(c1cccs1)N(C(=O)/C=C\C(=O)O)c1c(Cl)cccc1CO` (stereo not given), the composite z-score in test [1] is 1.46 and 0.323; in [2], -1.19 and -0.707; in [3], -0.288 and -0.203; in test [4], -1.27 and -1.8; in [5], -1.97 and -1.39; in test [6] it was -1.26 and -0.533. Besides, the composite z-score was -0.751 and 0.176 in test [7]; -1.94 and -0.684 in test [9]; 0.679 and -0.409 in test [10]; -0.663 and -0.538 in test [11]; 0.376 and 0.744 in [15]; 0.148 and -0.235 in test [17]. For the same molecule, the composite z-score in test [18] was -1.97 and -2.53; in test [19] it was -2.02 and -1.33; in [20] it was -0.451 and -0.328. Besides, the z-score in [8] was -0.165 (inactive) and -0.332 (inactive); in test [12], 0.135 (inactive) and 0.537 (inactive); in test [13] it was -0.266 (inactive) and 1.12 (inactive); in [14] it was -0.548 (inactive) and -0.522 (inactive); in test [16], 0.224 (inactive) and -0.174 (inactive).
With `C=C[C@@H](C)[C@H](O)c1ccc(O)c2ccccc12`, the composite z-score was -0.0835 and 0.0226 in [1]; 0.0628 and -0.136 in test [2]; -0.182 and -0.24 in [3]; -0.455 and -0.788 in test [4]; -0.889 and -2.07 in test [5]; -0.0351 and -0.653 in test [6]. For the same molecule, the composite z-score in [7] was -0.728 and -0.279; in test [9], -0.938 and -1.14; in test [10], 0.0373 and -0.261; in test [11], 0.849 and -0.813; in [15] it was 1.26 and 0.149; in test [17] it was -0.254 and -0.233. In addition, the composite z-score in test [18] was 0.753 and -0.896; in test [19] it was -0.0801 and -1.72; in test [20], -0.244 and -0.399. In addition, the z-score in test [8] was -0.431 (inactive) and 0.2 (inactive); in test [12], -0.647 (inactive) and -0.84 (inactive); in [13], -7.96 (inactive) and -7.6 (inactive); in test [14] it was 3.63 (inactive) and 2.2 (inactive); in test [16], 1.32 (inactive) and 0.1 (inactive).
